Sfp PPTase inh = qHTS Assay for Inhibitors of Bacillus subtilis Sfp phosphopantetheinyl transferase (PPTase). Potency, µM, for inactives: largest response in the series, negative = inhibition, most hits filed as inhibitors. 4'-phosphopantetheinyl transferase ffp (Bacillus subtilis), Q9F4F7. AID 1490, 2009. 310,000 tested, 3.5% active. Biochemical Sfp PPTase activity, qHTS;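 also: the enzyme is Sfp with the accession as filed and its product quenches rhodamine fluorescence; 0% = enzyme reaction without inhibitor and -100% = no enzyme wells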
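Step 1, compound plus 15 nM Sfp-PPTase, 15 min, room temperature. Step 2, add rhodamine-CoA (5 uM) and BHQ-2-YbbR (12.5 uM). Step 3, read 525/598 nm fluorescence at 0 and 30 min.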
RORg inh = qHTS for inhibitors of ROR gamma transcriptional activity; Nuclear receptor ROR-gamma (Mus musculus), P51450; Drosophila S2 Gal4-RORgamma UAS-luciferase reporter, 20 h; 310,000 tested, 5.4% active; Potency, µM (titrated, usually from 53.6 µM), without a hit: at the top dose activity change, negative = inhibition, most hits filed as inhibitors; also: nearly all actives have a fitted effect of over 60% in size
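In this cell-based reporter format, copper sulfate (700 uM final) drives Gal4–ROR gamma fusion expression from a metallothionein promoter in Drosophila Schneider cells; compounds preincubated 1 hr, reporter read after 20 hr at ambient temperature.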
Gal4-VP16 FLuc = VP16 counterscreen qHTS for inhibitors of ROR gamma transcriptional activity; Drosophila S2 Gal4-VP16 UAS-luciferase, luminescence, 20 h; Potency, µM (titrated, usually from 53.6 µM), for the others: at the top dose activity, negative = inhibition, most hits filed as inhibitors; 310,000 tested, 3.5% active; AID 2546, 2010;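 also: Gal4-VP16 expression switched on by copper sulfate through the metallothionein promoter; nearly all actives have a fitted effect of over 50% in size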
PLK1 PBD inh = qHTS for Inhibitors of PLK1-PDB (polo-like kinase 1 - polo-box domain): Primary Screen; AID 720504, 2013; Potency, µM, for the others: max response, negative = inhibition, hits mostly inhibitors; 360,000 tested, 2.8% active; Serine/threonine-protein kinase PLK1 (Homo sapiens), P53350; Plk1 PBD binding of FITC phosphopeptide, fluorescence polarization; also: series mostly up to about 57 µM; nearly all actives have a fitted effect of over 65% in size
ALDH1A1 inh = qHTS Assay for Inhibitors of Aldehyde Dehydrogenase 1 (ALDH1A1) | Aldehyde dehydrogenase 1A1 (Homo sapiens), P00352 | 220,000 tested, 7.3% active | Purified ALDH1A1, NADH fluorescence, propionaldehyde substrate | AID 1030, 2008 | Potency, µM (highest dose often 75.3 µM), inactives show top-dose activity, negative = inhibition, hits mostly inhibitors; active = well fitted inhibition curve with a large enough effect, not every such curve was filed as active; inconclusive = small, poorly fitted or top-dose-only effect, or another doubt; inactive = no such curve, though single readings can be large or run the other way;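 also: plate controls were no enzyme wells and a reference inhibitor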
Target sequence (P00352 whole entry, looked up): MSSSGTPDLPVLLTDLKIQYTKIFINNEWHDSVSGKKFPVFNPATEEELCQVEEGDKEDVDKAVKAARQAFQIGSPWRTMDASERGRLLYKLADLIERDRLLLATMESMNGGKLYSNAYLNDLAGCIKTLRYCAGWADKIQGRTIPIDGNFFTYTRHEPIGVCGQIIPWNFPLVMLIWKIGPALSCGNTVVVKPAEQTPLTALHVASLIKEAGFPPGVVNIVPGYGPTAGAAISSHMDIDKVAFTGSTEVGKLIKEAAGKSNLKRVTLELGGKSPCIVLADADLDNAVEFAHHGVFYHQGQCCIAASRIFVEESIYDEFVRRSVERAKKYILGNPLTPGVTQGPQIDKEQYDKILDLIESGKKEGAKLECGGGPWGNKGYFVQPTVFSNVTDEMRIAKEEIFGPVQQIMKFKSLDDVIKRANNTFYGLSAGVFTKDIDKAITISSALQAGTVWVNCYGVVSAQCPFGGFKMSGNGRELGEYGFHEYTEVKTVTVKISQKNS
Active calls of the source: *; ? = inconclusive; . = no result shown; ! = a repeat was not active; [ ] = another dose, or the depositor's remark. Sampled rows, rich in hits. Any-hit rate of the full collection: about 12%. Unless noted, calls follow the shape of the dose curve; as a rule, active = well fitted curve in the direction sought with a large enough effect; inconclusive = small, poorly fitted or top-dose-only effect, or another doubt; inactive = no such curve, though single readings can be large; an effect the other way counts as inactive or inconclusive. Unless noted, % is scaled to controls: 0 for no effect and ±100 for the full control effect; potency is read from the fitted curve at half-maximal effect.

SMILES	Sfp PPTase inh	RORg inh	Gal4-VP16 FLuc	PLK1 PBD inh	ALDH1A1 inh
Cc1ccc(NC(=O)c2ccc3c(=O)n4c(nc3c2)CCCCC4)cc1F	3%	-3%	1%	-3%	.
Cc1cccnc1N(C(=O)Nc1ccccc1)C1=NCC(C)(C)S1	-2%	10µM*	?	-11%	3%
COCCCN(C(=S)NC(=O)c1ccc(Br)cc1)c1c(N)n(Cc2ccccc2)c(=O)[nH]c1=O	16%	10µM*	3%	?	-10%
COc1ccc(CC(=O)N2CCN(c3ccccn3)CC2)cc1	-2%	?	-9%	-10%	2%
Cc1ccccc1-n1c(=O)cc(N2CCc3ccccc32)[nH]c1=O	56µM*	?	-13%	-19%	?
CC(=O)Nc1ccc(OS(=O)(=O)c2ccc([N+](=O)[O-])cc2)cc1	3%	8%	1%	-2%	25µM*
Cc1ccc(N2C(=O)/C(=C/c3ccco3)SC2=S)cc1	?	21%	4%	-9%	-4%
O=C1CCCCC2CCCCN12 (stereo not given)	-1%	26%[96.6 µM]	11%[96.6 µM]	.	-8%[120 µM]
Cc1cccc(C)c1NC(=O)C(c1ccccc1)N1CCN(C(=O)c2ccco2)CC1 (stereo not given)	-6%	24%	20%	-7%	25µM*
O=c1cc(N2CCc3ccccc32)[nH]c(=O)n1-c1ccccc1Cl	2%	4%	-4%	-13%	-7%
COC(=O)c1cccc2c(C(=O)O)cc(-c3ccccc3)nc12	.	.	.	1%	.
Cc1[nH]nc(-c2ccc(O)cc2O)c1-c1ccc(Cl)cc1	17%	13µM*	22µM*	-9%	-4%
COCCCNC(=S)NNC(=S)NCCCOC	45µM*	?	6%	-5%	?
COc1cccc(Nc2ncc3nc(-c4cn(C)c5ccccc45)c(=O)n(C[C@H]4CCCO4)c3n2)c1	17%	-3%	-4%	.	9%
Cc1cccc(NC(=O)CS(=O)(=O)Cc2ccccc2)n1	17%	-7%	9%	1%	-8%
Cc1ccc(Sc2cncc3sc(C(N)=O)cc23)cc1	11%	?	-24%	.	.
Cc1ccc([C@H]2C[C@@H](n3cc(COC(=O)c4ccccc4)nn3)[C@H](O)CN2C(=O)C2CCCCC2)cc1	.	.	.	-17%	.
CCc1ccc2oc(-c3cc(N)ccc3Cl)nc2c1	4%	?	10µM*	-7%	?
Cc1noc(C(=O)N2CC3(C)CC2CC(C)(C)C3)c1Cl (stereo not given)	7%	-25%	-6%	-6%	18µM*
O=C(Nc1n[nH]c(=S)s1)c1ccco1	56µM*	-33%	-4%	?	.
Cc1ccc(-c2csc(NC(=S)NC(=O)c3ccco3)n2)cc1	1%	5.6µM*	?	-4%	16%
COc1ccc(S(=O)(=O)NNC(N)=S)cc1	28µM*	-25%	1%	-3%	?
COc1cc2c(cc1OC)CN(C(=O)CSc1ccccc1C)CC2	.	.	.	27µM*	.
c1ccc2c(c1)oc1c(-c3cccc4nccn34)cccc12	.	.	.	-3%	.
CC(C)(C)C1CCC(=NNC(=S)NCc2ccccc2)CC1 (stereo not given)	-4%	10µM*	?	0%	?
SMILES	Sfp PPTase inh	RORg inh	Gal4-VP16 FLuc	PLK1 PBD inh	ALDH1A1 inh
CC(OC(=O)c1cccc(S(=O)(=O)N2CCCC2)c1)C(=O)c1ccccc1 (stereo not given)	-2%	2%	-11%	1%	.
Cc1cc(NC(=O)c2cc(-c3ccco3)on2)nn1Cc1ccc(Cl)cc1	18µM*	35%	-3%	-9%	?
CC(NC(=O)c1cccs1)c1ccc2c(c1)OCO2 (stereo not given)	13%	5%	7%	0%	9%
O=C(CSc1n[nH]c(-c2cccs2)n1)N1CCCC1	.	.	.	-11%	.
C=CCOC(=O)C(C(C)=O)C(NC(=O)OC)c1cccs1 (stereo not given)	8%	11%[10 µM]	-8%[10 µM]	.	8%[13.5 µM]
COc1ccc(Cn2c(/C=C/c3ccccc3)nc3ccccc32)cc1	?	7.1µM*	?	-5%	?
Cc1cc(C2(c3ccc(O)c(C)c3)C(=O)Nc3ccccc32)ccc1O	7%	-21%	16µM*	-2%	1%
CCCCn1c(N)c(C(=S)NC(=O)CC(C)C)c(=O)n(C)c1=O	9%	1.1µM*	1.1µM*	-19%	-8%
N#Cc1cccc(-c2nc(N3CCNCC3)c3ccccc3n2)c1	8%	-28%	-26%	.	-2%
CCCCCCC1Cc2cc(OC)c(OC)cc2C(C(C(=O)OCC)C(=O)OCC)O1 (stereo not given)	4%	16%[10 µM]	5%[10 µM]	.	10%[13.5 µM]
Cc1csc(C(=O)O)c1NC(=O)c1cccc([N+](=O)[O-])c1	-15%	19%	-1%	-6%	14µM*
COc1ccc(OC)c2[nH]c(=O)c(CCNC(C)=O)cc12	20%	-13%	0%	-1%	10%
CC(=O)N1N=C(c2ccc(NS(=O)(=O)c3ccccc3)cc2)CC1c1ccco1 (stereo not given)	.	.	.	-11%	.
CCCCC[C@H](O)/C=C/C=C\CCCCCCCCCC(=O)O	-11%	-19%	-10%	.	12%
COc1cccc(-c2nnc3n2N=C(c2ccccc2OC)CS3)c1	-10%	-7%	?	.	.
Cc1c(CN2CCC(CO)(Cc3cccc(C(F)(F)F)c3)CC2)c2ccccc2n1C	?	7.1µM*	8.9µM*	-3%	7%
COc1cc(OC)cc(C(=O)N2CCN(C(=O)c3ccc(-c4ccccc4)cc3)CC2)c1	?	1.1µM*	7.1µM*	-3%	-16%
CCCCn1c(=S)[nH]c2c(=O)n(C)c(=O)n(C)c21	.	.	.	-6%	.
Cc1noc(C)c1-c1ccc2ncnc(NCc3ccc(C(F)(F)F)cc3)c2c1	16%	17%	?	.	.
COc1cccc(-c2cc(C(=O)Nc3nc4ccccc4s3)c3ccccc3n2)c1	40µM*	?	-24%	?	?

Screening data from PubChem.
